Hits are enriched below; roughly 1.8% of the tested compounds scored in any of these assays.
LYPLA1 counter: LYPLA1 inhibitors, primary screen, counter-screen for PME1 inhibitor project, biochemical, fluorescence polarization, FP-Rh probe ABPP. 320,000 tested, 0.16% active. recombinant LYPLA1. Acyl-protein thioesterase 1 (Homo sapiens), O75608. AID 2174, 2009. inhibition, % at 5.9 µM;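 active means inhibition above the mean of all tested compounds plus 3 SD, set per campaign, cut at about 14% in these data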;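 further: inhibitors block serine hydrolase probe labeling of LYPLA1 so polarization falls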
Target sequence (O75608 whole entry, looked up): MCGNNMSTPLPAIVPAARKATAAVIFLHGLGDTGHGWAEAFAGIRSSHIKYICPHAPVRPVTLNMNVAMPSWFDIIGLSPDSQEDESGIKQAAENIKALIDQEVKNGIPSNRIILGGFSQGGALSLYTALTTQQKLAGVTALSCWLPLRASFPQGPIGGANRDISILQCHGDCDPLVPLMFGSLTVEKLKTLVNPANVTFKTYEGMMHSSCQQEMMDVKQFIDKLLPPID
Fam108B counter: mouse Fam108B serine hydrolase inhibitors, primary screen, counter-screen for RBBP9 inhibitor project, biochemical, fluorescence polarization; AID 1947, 2009; recombinant Fam108B, FP-Rh probe fluorescence polarization; inhibition, % at 9.51 µM; 300,000 tested, 0.33% active;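 active means inhibition above the screen mean inhibition plus 3 SD, computed separately per campaign, cut at about 18% in these data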;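 further: inhibitors lower polarization as less probe binds the enzyme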
PP1 inh: PP1-alpha phosphatase inhibitors, primary screen, counter-screen for PP5 inhibitor project, biochemical, fluorescence, OMFP substrate, single point; purified PP1alpha; inhibition, % at 6.7 µM; AID 2235, 2010; 320,000 tested, 0.9% active;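 active means inhibition above the mean inhibition of all tested compounds plus 3 SD, computed separately for each screening campaign, cut at about 15% in these data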
PP5 primary: PP5 phosphatase inhibitors, primary screen, biochemical, fluorescence; 320,000 tested, 0.18% active; purified PP5c, OMFP substrate fluorescence; Serine/threonine-protein phosphatase 5 (Homo sapiens), P53041; inhibition, % at 6.7 µM;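 active means inhibition above the campaign's mean inhibition across all tested compounds plus 3 SD, cut at about 9.5% in these data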
PME-1 inh: PME-1 inhibitors via competitive probe labeling, primary screen, biochemical, fluorescence polarization, FP-Rh probe, HTS | recombinant PME-1 | inhibition, % at 5.9 µM | 320,000 tested, 0.53% active | AID 2130, 2009;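 active means inhibition above the campaign mean of all compounds plus 3 SD, cut at about 26% in these data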;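 further: competitive labeling of PME-1 active site by serine hydrolase directed probe; inhibitors block probe labeling so polarization falls and inhibition rises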
LYPLA2 inh: LYPLA2 inhibitors, primary screen, counter-screen for PME1 inhibitor project, biochemical, fluorescence polarization, FP-Rh probe ABPP | Acyl-protein thioesterase 2 (Homo sapiens), O95372 | recombinant LYPLA2 | inhibition, % at 5.9 µM | 320,000 tested, 0.38% active;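 active means inhibition above the screen-wide mean plus 3 SD, limit set per campaign, cut at about 26% in these data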
Target sequence (O95372 whole entry, looked up): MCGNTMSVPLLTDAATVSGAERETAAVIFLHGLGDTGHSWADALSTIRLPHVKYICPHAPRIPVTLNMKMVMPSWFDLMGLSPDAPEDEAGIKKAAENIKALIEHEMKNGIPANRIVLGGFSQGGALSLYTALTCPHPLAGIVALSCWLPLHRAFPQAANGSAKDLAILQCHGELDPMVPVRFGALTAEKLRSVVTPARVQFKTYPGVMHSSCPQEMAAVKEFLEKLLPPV
Fam108b inh conf: mouse Fam108b serine hydrolase inhibitors, confirmation, counter-screen for RBBP9 inhibitor project, biochemical, fluorescence polarization, triplicate; recombinant Fam108b, FP-Rh probe fluorescence polarization; AID 1978, 2009; shares compounds with Fam108B counter; 930 tested, 44% active; inhibition, % at 9.51 µM;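 active means inhibition above a limit from the primary screen, the mean over all compounds plus 3 SD, cut at about 19% in these data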;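 further: inhibitors free the probe so polarization falls as inhibition rises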
Fam108b ABPP HTS: inhibition of mouse Fam108b by HTS hits, late-stage follow-up, biochemical, gel-based ABPP, soluble recombinant form; fluorophosphonate probe; shares compounds with Fam108B counter; 260 tested, 44% active; inhibition, % at 20 µM; in the data active means inhibition above about 40%
Of the large screens only hits and unclear results are named; the others gave an inactive call (follow-up assays come after a bar, where shown).

O=C(Nc1ccc(-c2csc(Nc3cccc(C(F)(F)F)c3)n2)cc1)c1cc([N+](=O)[O-])cc(C(F)(F)F)c1	Fam108B counter 41 | Fam108b inh conf inactive
O=C(N=Nc1c(O)[nH]c2ccc([N+](=O)[O-])cc12)c1ccccc1Cl	none
CN(C)c1ccc(/C=N/N2C(=S)SC(C)(C)C2N(O)C(=O)Nc2ccc([N+](=O)[O-])cc2)cc1 (stereo unspecified)	Fam108B counter 33 | Fam108b inh conf 100
CC1CCN(S(=O)(=O)c2ccc(C(=O)Nc3ccccc3-c3nc4ccccc4[nH]3)cc2)CC1	Fam108B counter 29 | Fam108b inh conf 71 | Fam108b ABPP HTS 100
Cc1c(O)ccc(/C=N/Nc2nc(-c3cccnc3)nc3ccccc23)c1O	Fam108B counter 39, PME-1 inh 40 | Fam108b inh conf active
CNc1ccc(Br)cc(C(=O)/C=C/c2ccc(OC)cc2)c1=O	none
CCC(=O)NC(c1ccccc1Cl)c1c(O)ccc2ccccc12 (stereo unspecified)	Fam108B counter 18, PME-1 inh 47 | Fam108b inh conf inactive
CCN1CCN(c2nc3sc4c(c3c(=O)n2-c2ccc(OC)cc2)CCCCC4)CC1	none
C=CC1CN(C(=O)OCC(Cl)(Cl)Cl)C2CC3c4ccc(OC)cc4NC3C3CC1C2CO3 (stereo unspecified)	none
Cc1c2ccccc2cc[n+]1CCCS(=O)(=O)[O-]	none
CC(=O)Nc1ccc(N=Cc2c(O)c(C(=O)Nc3ccccc3)cc3ccccc23)cc1	Fam108B counter 22 | Fam108b inh conf inactive
N=C1/C(=C/c2cccn2CCOc2ccccc2)C(=O)N=C2SC=C(c3ccccc3)N12	Fam108B counter 19 | Fam108b inh conf inactive
O=C(O)c1ccccc1N=Nc1c(O)[nH]c2ccc([N+](=O)[O-])cc12	Fam108B counter 21 | Fam108b inh conf inactive
Cc1cccc(NC(=O)CN(C)C(=O)C2CCCC2)c1C	none (no result: Fam108B counter)
CN(C)c1ccc(C=NN2C(=S)SC(C)(C)C2N(O)C(=O)Nc2ccc([N+](=O)[O-])cc2)cc1 (stereo unspecified)	none (no result: LYPLA1 counter, Fam108B counter, PP1 inh, PP5 primary, PME-1 inh, LYPLA2 inh) | Fam108b ABPP HTS 95
O=C(NNc1c2ccccc2nc2ccccc12)c1ccc(O)cc1O	Fam108B counter 25, PME-1 inh 78 | Fam108b inh conf inactive
N=c1oc2cc(O)ccc2cc1C(=O)Nc1ccc(Cl)cc1	Fam108B counter 22 | Fam108b inh conf inactive
C/C(=C\c1ccccc1)C1Nc2cccc3cccc(c23)N1	none (no result: Fam108B counter)
COC(=O)c1ccc(NC(=O)C2C3C=CC(C3)C2C(=O)O)cc1 (stereo unspecified)	none
COC(=O)c1ccccc1NC1=C/C(=N\S(=O)(=O)c2cccs2)c2ccccc2C1=O	Fam108B counter 20 | Fam108b inh conf inactive
Cc1ccc(S(=O)(=O)N2CCC(C(N)=O)CC2)cc1[N+](=O)[O-]	none
O=C(NCCc1ccccc1)C1CC(=O)N(C2CCCCC2)C1 (stereo unspecified)	none
COC(=O)c1ccc(COc2ccc(/C=C(\C#N)c3nc4ccccc4[nH]3)cc2OC)o1	Fam108B counter 19 | Fam108b inh conf inactive
S=C(NCc1ccccc1)NCc1cccc(CNC(=S)NCc2ccccc2)c1	Fam108B counter 36, PME-1 inh 35 | Fam108b inh conf 25
Cc1ccc(NCc2ccccc2F)cc1	Fam108B counter 19 | Fam108b inh conf inactive
COc1ccc2c(c1)c(C(C)=O)c(C)n2-c1ccccc1OC	none
CC(=O)Nc1ccc(NC(=O)CSc2ccc(-c3ccc4c(c3)OCO4)nn2)cc1	none
COc1cccc(C(C(=O)NC2CCCCC2)N(C(=O)c2csnn2)C2CC2)c1 (stereo unspecified)	none
O=c1c2ccccc2nc(SCc2ccc([N+](=O)[O-])cc2)n1-c1ccccc1	none
O=C(Nc1cccc(S(=O)(=O)N2CCOCC2)c1)c1ccc(N2CCCC2=O)cc1	none (no result: Fam108B counter)
CC(C)COC(=O)N1CC(O)CC1C(=O)Nc1ccc2c(c1)OCO2 (stereo unspecified)	none (no result: Fam108B counter)
CC(C(=O)O)N1C(=O)/C(=C/C=C/c2ccco2)SC1=S (stereo unspecified)	Fam108B counter 30 | Fam108b inh conf inactive
COc1ccc(-c2cc(-c3c(O)c(OC)c4occc4c3OC)[nH]n2)cc1OC	Fam108B counter 23, PME-1 inh 31 | Fam108b inh conf inactive
O=C(CNc1ccc2ccccc2c1)N/N=C/c1cc2ccccc2nc1Cl	Fam108B counter 37, PME-1 inh 52 | Fam108b inh conf inactive
COc1cc(/C=C2/SC(=S)N(CC(=O)Nc3cccnc3)C2=O)cc(OC)c1OC	none
CCCN1C=CC(=C/C=C(\C#N)C(=O)OCC)C=C1	none
COc1cc(NC(=O)c2sc3ncn(CC(=O)N4CCC(C)CC4)c(=O)c3c2C)cc(OC)c1OC	none
CC1Oc2ccccc2N(CC(=O)N2CCCC2)C1=O (stereo unspecified)	none
O=C1C(Nc2ccccc2)=C/C(=N/S(=O)(=O)c2cccs2)c2ccccc21	Fam108B counter 36, PME-1 inh 32 | Fam108b inh conf 57
COc1ccc(Cc2nnc3sc(SCC(=O)Nc4ccccc4)nn3c2=O)cc1OC	none
Cc1ccc(CN2CC(C(=O)N3CC(C)CC(C)C3)CC2=O)cc1 (stereo unspecified)	none
Oc1ccc(/C=N/Nc2nc(-c3cccnc3)nc3ccccc23)c(O)c1	Fam108B counter 52, PME-1 inh 52 | Fam108b inh conf inactive
N#CCC(=O)N/N=C/c1c(-c2ccccc2)n(-c2ccccc2)c2ccccc12	none
Clc1ccc2[nH]c3c(c2c1)CCc1cn[nH]c1-3	Fam108B counter 22, PME-1 inh 40 | Fam108b inh conf inactive
COC(=O)C1Cc2ccccc2CN1C(=O)CCl (stereo unspecified)	none
O=C(CSc1nnc(Cc2csc(Nc3cccc(Cl)c3)n2)o1)N1CCc2ccccc21	Fam108B counter 19 | Fam108b inh conf inactive
COc1ccc(N/N=C(\C=N\O)C(=O)c2ccc(OC)cc2)cc1	Fam108B counter 47, PME-1 inh 57 | Fam108b inh conf 42
NS(=O)(=O)c1ccc(-n2nc(C(=O)O)cc2-c2ccc(Cl)cc2)cc1	none

Screening results from PubChem BioAssay.
